# In PubChem BioAssay (NCI):
# Several values for one entry are separate records, joined by “and”; a condition that tells them apart may be missing. Identical values can stand only once. This is part of a sample that, as a whole, favours compounds with a hit. Of some 83,000 tested, about 20% had one in any assay.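 Assay: single dose, 48 h. Readout: percent growth (0 = no net growth; negative = cell death). Active: <10.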 Unmarked numbers belong to inactive results. Activity calls are given as the source filed them.
# Experiments:
# Experiment in all cases: NCI-60 one-dose screen, 48 h (100 = growth as untreated, 0 = no growth, -100 = all killed)
# Settings in all cases: 10 µM unless noted
# [1] = tested on: SK-MEL-2 melanoma
# [2] = tested on: EKVX NSCLC
# [3] = tested on: SN12C renal
# [4] = tested on: UO-31 renal
# [5] = tested on: TK-10 renal
# [6] = tested on: ACHN renal
# [7] = tested on: CAKI-1 renal
# [8] = tested on: A498 renal
# [9] = tested on: HL-60(TB) leukemia
# [10] = tested on: CCRF-CEM leukemia
# [11] = tested on: MOLT-4 leukemia
# [12] = tested on: SR leukemia
# [13] = tested on: RPMI-8226 leukemia
# [14] = tested on: OVCAR-8 ovarian
# [15] = tested on: OVCAR-5 ovarian
# [16] = tested on: SK-OV-3 ovarian
# [17] = tested on: IGROV1 ovarian
# [18] = tested on: OVCAR-3 ovarian
# [19] = tested on: OVCAR-4 ovarian
# [20] = tested on: HS 578T breast
SMILES,growth [1],growth [2],growth [3],growth [4],growth [5],growth [6],growth [7],growth [8],growth [9],growth [10],growth [11],growth [12],growth [13],growth [14],growth [15],growth [16],growth [17],growth [18],growth [19],growth [20]
C=CC[PH+](c1ccccc1)c1ccccc1.C=CC[PH+](c1ccccc1)c1ccccc1.[Pt+2].[S-]c1ncccn1.[S-]c1ncccn1,75%,2.19% (active),40.3%,-94.5% (active),-3.54% (active),-43.3% (active),5.27% (active),103%,-5.51% (active),6.99% (active),7.91% (active),13.5%,0.618% (active),1.96% (active),14.3%,96.3%,16.3%,-24.5% (active),,
CCOP(=O)(NC)OCC,124%,146%,106%,92.2%,129%,108%,111%,74.3%,73.9%,93.4%,127%,71.3%,92.8%,115%,91.5%,104%,,99.5%,105%,98.4%
Cc1nnc([S-])o1.[Au+].c1ccc([PH+](c2ccccc2)c2ccccc2)cc1,47.9%,87.3%,40.8%,55.1%,102%,0.817% (active),41.6%,90.5%,6.51% (active),11.1%,38.6%,20.8%,17.2%,44.8%,110%,111%,20.9%,-61.4% (active),,30.4%
CCC1CCC(=O)O1 (configuration not stated),94.8% and 114%,111%,108% and 109%,85.5% and 95%,105% and 109%,105% and 109%,104%,96.5% and 98.6%,78% and 109%,116%,98.3% and 116%,,104% and 114%,109% and 118%,106% and 111%,95.2% and 119%,105% and 110%,108% and 110%,96.6% and 112%,106% and 108%
N#CC(C#N)=Cc1cccc(F)c1,112%,102%,101%,95.9%,104%,106%,99.6%,102%,97.2%,101%,97.9%,,103%,107%,98.4%,105%,112%,109%,110%,
Cc1cc[c-]cc1.Fc1c[c-]c(-c2ccccn2)c(F)c1.N#CCC[PH+](CCC#N)c1ccccc1.[Pt+2],59.4%,56.8%,23.9%,24.7%,106%,6.91% (active),14.8%,52.3%,2.54% (active),10%,5.29% (active),,14.6%,40.7%,64.9%,108%,30.2%,28.5%,42.1%,40.6%
O=C(CBr)OCCOC(=O)CBr,103%,101%,58%,-92.4% (active),130%,83%,33.5%,150%,42.4%,-15.5% (active),64.1%,8.37% (active),33.8%,93.7%,117%,133%,-45.8% (active),87.5%,38.3%,3.4% (active)
O=C(NCCCN1CC1)Nc1cccc2ccccc12,97.1% and 97.9%,109% and 103%,94.4% and 97.5%,97.7% and 83.7%,103% and 93.3%,93% and 87.6%,95.8% and 85.1%,124% and 86.9%,107%,108% and 86.3%,103% and 83.7%,102% and 87.1%,100% and 88.4%,80.1% and 79.3%,105% and 113%,101% and 95.8%,87.5% and 86.9%,109% and 113%,105% and 114%,96.2% and 106%
Cc1ccc(NC2=N[C@]34CC(=O)CC[C@]3(C)[C@H]3CC[C@]5(C)C(=O)CC[C@H]5[C@@H]3C[C@@H]4S2)c(C)c1,72.6%,51.9%,26.2%,34.3%,63.3%,32.3%,49.8%,66.7%,9.29% (active),7.99% (active),-0.311% (active),,-3.52% (active),31.7%,59.1%,78.5%,17.7%,-6.33% (active),59.6%,45.3%
C(=NC1CCCCC1)=NC1CCCCC1,92.8% and 94.4%,41.3%,100% and 82.2%,98% and 76.9%,101% and 104%,97.5%,91.3% and 88.7%,104% and 51.2%,118% and 46.3%,77.3%,101% and 86.1%,,97.6% and 50%,124% and 77.4%,89.7% and 90.7%,109% and 91.6%,,117% and 73%,107% and 59.9%,91.8%
O=C(O)c1ccccc1N(CCO)CCCl,116%,118%,98.3%,88.2%,117%,95%,112%,100%,53.8%,-3.53% (active),,84.2%,103%,101%,92.3%,108%,88.6%,111%,108%,120%
CCOC(=O)c1ccccc1C(=O)OCC,89.7%,80.3%,94.6%,84.8%,98.2%,98.4%,77.2%,104%,141%,94.8%,,128%,88.1%,84%,99.9%,113%,64.7%,107%,96.4%,95.5%
O=[P+](O)c1cccnc1,106%,101%,102%,91.5%,103%,110%,102%,111%,107%,98.3%,,96.4%,100%,107%,107%,103%,111%,108%,107%,
CCC(Br)(CC)C(=O)NC(N)=O,109%,107%,103%,93.2%,104%,109%,98.2%,104%,99.6%,102%,,105%,109%,113%,101%,114%,110%,111%,,
